# Measured values: PubChem BioAssay
# Key:
# [1] = system: Human papillomavirus type 1a protein E7 (residues 44-93); experiment: small molecules binding HPV E7 44-93 – biochemical, small-molecule microarray, residues 44-93, 635 nm fluorescence, primary screen (AID 1108); details: fluorescence 635 nm, higher = more signal;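 also: E7 fragment applied at 1 µg/mL in TBST for 1 h at 4 C; score combines spot fluorescence with its signal to noise ratio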
# [2] = hepatitis C replication reporter changes, two-sided – Huh7 cells, luciferase reporter, HCV replication inhibitor project, primary screen (AID 1109); details: Huh7 HCV replicon luciferase reporter, 48 h; higher = more signal;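 also: huh7 hepatoma cells harbouring a luciferase neomycin HCV replicon reporter; luciferase luminescence as measure of HCV replicon replication; test concentration not given here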
# [3] = target: Left-right determination factor 2 (Homo sapiens) (UniProt O00292); experiment: small molecules binding LEFTY2 protein – biochemical, small-molecule microarray, 635 nm fluorescence scan, primary screen (AID 1110); details: higher = more signal
# Sequence of Left-right determination factor 2 (Homo sapiens) (O00292 whole entry, looked up): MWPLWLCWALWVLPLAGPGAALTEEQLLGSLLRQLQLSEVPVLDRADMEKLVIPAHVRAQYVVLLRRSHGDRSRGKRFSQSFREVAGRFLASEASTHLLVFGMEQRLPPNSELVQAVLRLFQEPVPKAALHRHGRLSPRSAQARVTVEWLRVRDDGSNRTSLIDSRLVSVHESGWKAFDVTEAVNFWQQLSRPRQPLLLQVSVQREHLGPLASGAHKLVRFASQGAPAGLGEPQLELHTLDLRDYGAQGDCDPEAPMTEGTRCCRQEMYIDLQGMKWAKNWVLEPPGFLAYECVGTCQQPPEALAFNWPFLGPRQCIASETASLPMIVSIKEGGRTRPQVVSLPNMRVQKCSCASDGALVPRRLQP
# [4] = target: Calmodulin-1 (Homo sapiens) (UniProt P0DP23); experiment: small molecules binding calmodulin-1 with EGTA – biochemical, small-molecule microarray, Cy5-labelled CALM1, profiling panel (AID 1111); details: Cy5-CALM1 binding fluorescence, higher = more signal;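 also: labelled calmodulin applied in Tris saline Tween buffer holding calcium plus EGTA and DTT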
# [5] = target: Calmodulin-1 (Homo sapiens) (UniProt P0DP23); experiment: small molecules binding Ca-loaded calmodulin-1 – biochemical, small-molecule microarray, Cy5-labelled CALM1, plus calcium, artefact control for SMM control-protein annotation, profiling panel (AID 1112); details: Cy5-CALM1 binding fluorescence, higher = more signal;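 also: score merges spot fluorescence with signal to noise from triplicate slides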
# [6] = probe aWnt5a binding to arrayed compounds – biochemical, biotinylated probe, 635/667 nm fluorescence, primary screen (AID 1113); details: small-molecule microarray, higher = more signal;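 also: score merges 667 nm fluorescence intensity with signal-to-noise per printed feature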
# [7] = probe aShh binding to arrayed compounds – biochemical, biotinylated probe, 635/667 nm fluorescence, primary screen (AID 1114); details: small-molecule microarray, higher = more signal;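 also: probe is biotin-labelled aShh protein from a stem cell growth factor screen; measures binding of labelled protein to compounds printed on the slide; score merges feature fluorescence at 667 nm with signal-to-noise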
# [8] = probe aNog binding to arrayed compounds – biochemical, biotinylated probe, 635/667 nm fluorescence, primary screen (AID 1115); details: small-molecule microarray, higher = more signal;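 also: probe is biotinylated aNog protein used at 0.15 µg/mL for 1 h at 4 C; z-score combines 667 nm fluorescence of each spot with its signal to noise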
# [9] = target: Torsin-1A-interacting protein 1 (Homo sapiens) (UniProt Q5JTV8); experiment: compound microarray binding of lysate hLAP1 – cell lysate, small-molecule microarray, COS7 lysate, 635/667 nm fluorescence, primary screen (AID 1116); details: 635 nm fluorescence, higher = more signal
# Sequence of Torsin-1A-interacting protein 1 (Homo sapiens) (Q5JTV8 whole entry, looked up): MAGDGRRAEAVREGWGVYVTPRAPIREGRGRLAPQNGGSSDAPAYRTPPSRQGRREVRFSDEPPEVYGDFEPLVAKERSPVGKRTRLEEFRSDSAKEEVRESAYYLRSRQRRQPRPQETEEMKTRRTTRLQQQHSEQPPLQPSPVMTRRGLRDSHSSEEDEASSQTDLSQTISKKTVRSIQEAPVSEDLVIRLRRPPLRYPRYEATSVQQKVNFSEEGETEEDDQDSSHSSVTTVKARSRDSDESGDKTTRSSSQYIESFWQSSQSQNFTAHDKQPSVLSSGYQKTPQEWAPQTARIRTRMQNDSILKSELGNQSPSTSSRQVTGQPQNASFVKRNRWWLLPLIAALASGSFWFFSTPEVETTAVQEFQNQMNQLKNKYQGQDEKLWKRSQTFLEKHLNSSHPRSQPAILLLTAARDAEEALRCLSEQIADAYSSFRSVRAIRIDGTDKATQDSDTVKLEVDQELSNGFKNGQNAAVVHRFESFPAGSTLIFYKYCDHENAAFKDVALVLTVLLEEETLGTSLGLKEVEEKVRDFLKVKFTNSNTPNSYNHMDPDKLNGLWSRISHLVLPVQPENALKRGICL
# [10] = target: Alpha-bungarotoxin (Bungarus multicinctus) (UniProt P60615); experiment: compounds binding labelled alpha-BTX control protein – biochemical, small-molecule microarray, Alexa647 label, 635/667 nm fluorescence, artefact control for SMM control protein annotation, profiling panel (AID 1117); details: alpha-BTX-A647 binding fluorescence, higher = more signal
# Sequence of Alpha-bungarotoxin (Bungarus multicinctus) (P60615 whole entry, looked up): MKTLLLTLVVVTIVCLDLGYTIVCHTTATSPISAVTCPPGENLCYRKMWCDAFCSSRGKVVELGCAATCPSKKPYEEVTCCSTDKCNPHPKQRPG
Structure (SMILES),composite z-score [1],z-score [2],composite z-score [3],composite z-score [4],composite z-score [5],composite z-score [6],composite z-score [7],composite z-score [8],composite z-score [9],composite z-score [10]
C=CCN1C(=O)[C@]2(O[C@H](CCO)[C@@H]([Si](C)(C)c3ccc(OC)cc3)[C@@H]2C)c2cc(NC(=O)c3ccc(OC)cc3)ccc21,1.12,-5.1,0.391,0.0503,0.631,-0.102,-0.0553,-0.0184,0.336,0.732
CC(C)C(CO)N1C(=O)[C@@H]2[C@H]3C(=O)OCC=C[C@H]3OC23C=CCN(C(C)(C)C)C(=O)[C@@H]13 (stereo not given in full),-1.27,-0.425,-0.15,-0.907,-1.43,-0.204,0.0725,-0.133,-0.809,-0.0022
CCCNC(=O)[C@@]1(C)c2ccccc2C(=O)N(Cc2ccccc2)[C@H]1c1ccc(CO)cc1,0.391,0.398,-0.626,-0.0596,0.095,-0.197,-0.0421,-0.378,0.78,-0.612
COCCOC(=O)N1C(=O)[C@@]2(c3cc(C#CCNC(N)=O)ccc31)[C@H](c1ccc(O)cc1)N1[C@H](c3ccccc3)[C@H](c3ccccc3)OC(=O)[C@H]1[C@@H]2C(N)=O,-0.8,-0.101,-2.24,-0.747,0.502,-0.377,-0.378,-0.0585,-0.448,-2.27
C=CCOC(=O)[C@H]1[C@@H]2C(=O)O[C@@H](c3ccccc3)[C@@H](c3ccccc3)N2[C@@H](c2ccc(OCCOC(=O)[C@H]3C[C@H]4C(=O)N[C@@H](CCCCNC(C)=O)C(=O)N4[C@H]3c3cccc(OCCO)c3)cc2)[C@]12C(=O)Nc1ccc(I)cc12,1.42,-1.21,0.801,-0.0021,-0.451,0.0825,-0.705,-0.632,0.339,0.975
C=C(/C(=C/C[C@H](OC(=O)c1ccncc1)c1ccccc1OCCO)c1cnc2ccccc2c1)C(C)C,1.41,-2.63,1.05,0.547,-0.558,0.0374,0.172,-0.0809,0.358,1.73
NC(=O)NCC#Cc1ccc2c(c1)[C@]1(C(=O)N2)[C@H](C(=O)N2CCN(c3ncccn3)CC2)[C@H]2C(=O)O[C@H](c3ccccc3)[C@H](c3ccccc3)N2[C@@H]1c1ccc(OCCO)cc1,1.23,-1.6,0.0996,0.756,0.514,0.0775,-0.0553,0.833,0.572,1.42
Cc1cccc([C@H]2C[C@H]3C(I)=C[C@@H]2C(=O)[C@]32CO2)c1,-0.998,-1.94,0.0047,-0.542,-0.271,-0.141,-0.345,-0.0381,-0.0258,0.132
CCOC(=O)C1=CCN(S(=O)(=O)c2ccc(C)cc2)C1c1ccccc1 (stereo not given),0.666,-3.27,0.564,-0.263,-0.197,-0.0346,0.0204,0.46,0.553,0.848
CCCCNC(=O)c1ccc(C#C[Si](C(C)C)(C(C)C)C(C)C)c(OC(C)=O)c1,1.09,-1.13,0.785,0.367,-0.48,-0.0977,-0.2,-0.216,0.15,2.24
C=C/C=C/[C@@H]1C(=C)CN([C@@H](Cc2ccccc2)C(=O)OC)[C@H]1[C@@H](O)Cc1ccccc1,1.17,-0.622,0.201,0.241,-0.547,-0.107,-0.138,0.0924,0.309,0.325
CC(C)[Si]1(C(C)C)OCc2cc(-c3ccc(-c4ccc(Cl)c(Cl)c4)o3)nc(CCc3ccccc3)c21,-0.655,-0.826,0.198,-0.307,0.688,-0.054,-0.601,0.428,-0.395,-0.327
COCCCNC(=O)[C@@]1(Sc2ccc(C)cc2)CC(=O)N(Cc2ccccc2Cl)[C@@H]1c1ccc(CO)cc1I,-0.747,-1.94,-1.6,-0.434,0.717,-0.28,0.0115,-0.323,-1.36,-0.659
O=C1OCCC/C=C\[C@H]2OC34C=CCN(c5ccc6ccccc6c5)C(=O)[C@H]3N(CCCO)C(=O)[C@@H]4C12 (stereo not given in full),-0.148,-0.0935,-0.548,-0.371,0.0048,-0.124,0.184,0.0014,-0.387,-0.766
O=C(NCC(O)CO)[C@@]1(CCS(=O)(=O)c2ccccc2)COC(c2ccc(OCCCO)cc2)=N1 (stereo not given in full),1.38,-0.119,-0.412,1.25,1.09,0.0944,0.385,1.81,2.48,2.58
COc1ccc(CCNC(=O)[C@@]2(Cc3ccccc3I)c3ccccc3C(=O)N(Cc3ccccc3Cl)[C@H]2c2ccc(CO)cc2)cc1,-0.542,-2.44,-0.818,0.331,0.354,0.0718,0.235,0.371,0.589,-0.0759
CCCC=C(CCC)[C@@H](NS(=O)(=O)c1cccc2cccnc12)c1ccc(-c2ccccc2)cc1,1.39,-0.0261,0.601,1.62,0.841,0.183,0.432,-0.779,0.765,1.08
CN(C)CCCC[C@@H]1NC(=O)[C@@H]2C[C@H](C(=O)O)[C@H](c3cccc(OCCO)c3)N2C1=O,-0.927,-0.282,-0.43,-0.832,-0.238,-0.0179,-0.0793,-0.375,-0.657,-0.676

Structure (SMILES),composite z-score [1],z-score [2],composite z-score [3],composite z-score [4],composite z-score [5],composite z-score [6],composite z-score [7],composite z-score [8],composite z-score [9],composite z-score [10]
O=C1NC(=O)C2C1C=CC(C(O)c1ccccn1)N2Nc1ccc(Cl)cc1Cl (stereo not given),0.553,0.812,0.0905,1.46,0.819,-0.16,0.171,0.383,0.422,-0.0671
[N-]=[N+]=Nc1ccccc1[C@@H]1OC(c2ccc(OCCCO)cc2)=N[C@]1(Cc1ccccc1)C(=O)NCc1ccccc1,0.656,-2.53,-0.0068,2.46,1.33,0.166,0.628,1.95,2.27,2.92
C=C(/C(=C/C[C@@H](OC(C)=O)c1ccc(OCCO)cc1)c1cc(C(=O)OC)ccc1OC)C(C)C,-0.544,-0.161,0.354,0.0164,-0.258,-0.181,-0.0769,-0.237,0.651,1.31
COc1ccc([Si](C)(C)[C@@H]2[C@@H](CCn3cc([C@H](O)c4ccccc4)nn3)O[C@]3(C(=O)N(c4ccccc4)c4ccccc43)[C@H]2C)cc1,-0.0404,-3.76,-0.184,0.052,-0.336,-0.096,0.413,0.383,0.0664,0.351
NC(=O)[C@H]1[C@@H]2C(=O)O[C@@H](c3ccccc3)[C@@H](c3ccccc3)N2[C@@H](c2ccc(O)cc2)[C@]12C(=O)Nc1ccccc12,-0.0092,-0.449,-0.194,-0.408,0.517,-0.0124,-0.214,-0.0753,-0.428,-1.15
COCC(=C=CC[C@@H](O)c1cccc(OCCO)c1)CCO,0.328,0.22,-0.313,0.32,0.281,0.129,-0.372,-0.0987,0.69,1.73
CCC(CC)C(O)C1C=CC2C(=O)N(c3ccccc3)C(=O)C2N1Nc1ccc([N+](=O)[O-])cc1 (stereo not given),1.47,-0.451,-0.139,1.27,0.717,0.152,0.04,0.0323,0.0001,1.42
COCCOC(=O)N1C(=O)[C@@]2(c3cc(C#CCC(C(=O)OC)C(=O)OC)ccc31)[C@H](C(=O)NC[C@H](O)c1ccccc1)[C@H]1C(=O)O[C@H](c3ccccc3)[C@H](c3ccccc3)N1[C@@H]2c1ccc(O)cc1,1.37,-0.545,0.102,1.65,0.247,-0.0194,-0.0146,-0.038,1.37,0.195
COC(=O)c1c2oc(c1C(=O)OC)C(=O)N1CCC[C@H]1Cn1nncc1CN(Cc1ccccc1)C(=O)N[C@H](CO)CC2,0.289,0.253,0.239,0.724,0.169,-0.0738,-0.221,-0.296,-0.285,-0.524
CN1C(=O)C2C=CC(C(O)c3ccc(F)cc3)N(NC(=O)OC(C)(C)C)C2C1=O (stereo not given),1.36,-0.428,-0.205,0.989,0.469,-0.109,0.265,1.12,-0.102,0.613
CC(C)C[C@@H]1NC(=O)CNC(=O)[C@@]23C(=O)N[C@@H](Cc4ccccc4)C2[C@H](C)[C@@]2(C)O[C@H]2C3/C=C/C/C=C\CNC1=O (stereo not given in full),1.39,-0.275,0.6,-0.263,-0.825,-0.147,-0.388,-0.177,0.625,0.985
COC(=O)[C@@]1(Cc2ccc(F)cc2)[C@H]2c3cc(C(=O)N(C)C)n(Cc4c(CO)[nH]cc(C)c4=O)c3C[C@H]2CN1C(=O)c1ccccc1,-0.275,-0.573,-0.104,0.263,-0.184,0.0375,0.649,1.38,1.16,0.0084
CCCCC=C[C@@H](NC(=O)c1ccccc1)c1ccccc1,1.38,1.02,-0.174,1.87,1.28,-0.0229,-0.253,-0.578,0.206,0.448
CC(C)=CCCC(C)=CC(O)C1C=CC2C(=O)N(c3ccccc3)C(=O)C2N1Nc1ccccc1F (stereo not given),0.961,-1.43,-0.0742,1.67,-0.132,-0.171,-0.414,-0.196,2.19,0.529
O=C1OCC=C[C@H]2OC34C=CCN(c5ccc6ccccc6c5)C(=O)[C@H]3N(CCCCCO)C(=O)[C@@H]4[C@@H]12 (stereo not given in full),0.203,-0.078,-2.05,-0.402,0.239,-0.098,0.151,0.244,1.35,-0.0602
CCCCCN1CC=CC23O[C@@H]4C=CCOC(=O)[C@@H]4[C@H]2C(=O)N(CCO)[C@@H]3C1=O (stereo not given in full),0.673,0.644,-0.397,-0.343,0.595,-0.172,-0.138,-0.305,0.665,-0.514
C=C(CCCC)C(=O)CC[C@@H](OC(=O)c1cccnc1)c1ccc(OCCO)cc1,0.849,-2.35,0.249,-0.588,-0.684,-0.0161,-0.243,-0.374,0.903,0.172
